Test results as given in ChEMBL document CHEMBL3988442, “University of Dundee, Small-Polar-MMV Screening Library” (2021).
Screen size: about 69,000 compounds; about 950 (1.4%) showed an effect of 50% or more. The entries come from a sample that favours strong results as a whole.

What follows are compounds tested on Mycobacterium tuberculosis (assay: Cornell M. t heat shock assay; also: in the data most compounds retested in dose-response had high values).
Type: functional, organism-based
Parameters: dose or concentration left out as unconfirmed
For `O=C(NCCN1CCOCC1)c1ccn(-c2ccc3ccccn23)n1.O=C(O)C(F)(F)F`, the “Percent Effect” value was -22.38%. With `COCC(=O)NCc1nn(CCN2CCCC2)c(=O)c2ccccc12` the “Percent Effect” value was -7.005%. In the case of `CCCn1[nH]cc/c1=N\C(=O)CN1CCc2c(nc(C3CC3)n2C)C1`, the “Percent Effect” value is reported as 7.757%. `O=C(O)C(F)(F)F.O=C(O)C(F)(F)F.O=C(O)C(F)(F)F.c1cncc(COCc2cncc3c2CCN(Cc2ccoc2)C3)c1` was tested, and the “Percent Effect” value was 2.729%. In the case of `CN1CCOCC2(CCCN(C(=O)c3ccccc3F)C2)C1.O=C(O)C(F)(F)F` (stereo not given), the “Percent Effect” value is reported as -25.25%. For `CCC/N=c1/c(NC(=O)NCCOC)c(O)oc2ccccc12`, the “Percent Effect” value was -14.33%. For `COc1cccc(CN2CCCC2c2c(C)nn(C)c2C)c1` (stereo not given), the “Percent Effect” value was 27.85%. With `Cl.NC(CC1CCCC1)c1ccccc1` (stereo not given) the “Percent Effect” value was -17.85%. `c1cnc(N2CCCC(c3cncc(-n4ccnc4)n3)C2)nc1` (stereo not given) was tested, and the “Percent Effect” value was -40.48%. For `COCC(=O)N1CC[C@H]2C[C@H](C)O[C@@H]2C1`, the “Percent Effect” value was 3.806%. In the case of `Cc1cccc(CNC2CCCc3c2cnn3Cc2ccccc2)c1.Cl` (stereo not given), the “Percent Effect” value is reported as -5.892%. In the case of `CCOc1ccc2nc(CN3CCC(CNC(C)=O)C3)ccc2c1` (stereo not given), the “Percent Effect” value is reported as 3.715%. `CCn1nc(C)c2nc(C)nc(NCCc3ccccc3)c21` was tested, and the “Percent Effect” value was 83.2%. With `COCCNC(=O)Cn1c(-c2cccc(F)c2)nc(C)c(CCO)c1=O` the “Percent Effect” value was 66.78%. For `CN(Cc1cccnc1)c1nc(-c2ccccn2)nc2c1CCNCC2`, the “Percent Effect” value was 7.828%. For `COCc1cncc2c1CCN(C(=O)c1cccc(C#N)c1)C2.O=C(O)C(F)(F)F`, the “Percent Effect” value was 18.35%. `NC(=O)C(NC(=O)c1ccc(NC2CC2)nc1)c1ccccc1` (stereo not given) was tested, and the “Percent Effect” value was -7.076%. For `COc1ccnc(CN2CCCC(CCc3ccccc3)C2)c1OC` (stereo not given), the “Percent Effect” value was 22.56%. `Oc1ccc([C@H]2Oc3cc(O)cc(O)c3C[C@@H]2O)cc1` was tested, and the “Percent Effect” value was -4.634%. For `Fc1ccc(CN2CCC(F)(F)C3(CCN(c4cnccn4)C3)C2)cc1.O=C(O)C(F)(F)F.O=C(O)C(F)(F)F` (stereo not given), the “Percent Effect” value was 3.728%. `c1ccc(CO[C@@H]2CN(Cc3ccoc3)[C@@H]3COC[C@@H]32)nc1` was tested, and the “Percent Effect” value was 52.89%. In the case of `O=C(O)C(F)(F)F.O=C(c1ccco1)N1CCO[C@@H]2CN(Cc3nccs3)CC[C@@H]2C1`, the “Percent Effect” value is reported as 4.898%. For `Cn1ccnc1-c1ccc(NCCC2COc3ccccc3O2)nn1` (stereo not given), the “Percent Effect” value was 44.06%. In the case of `CC(C)CN1CC(O)CN(C(=O)c2cccc(C(F)(F)F)c2)CC1=O` (stereo not given), the “Percent Effect” value is reported as 3.734%. In the case of `CCCc1cc(NCCn2cccn2)n2nccc2n1`, the “Percent Effect” value is reported as 70.39%. `Cc1ccc(C(C)NC(=O)CSCC(N)=O)cc1` (stereo not given) was tested, and the “Percent Effect” value was 15.53%. For `Cl.O=C(N[C@@H]1CN[C@H]2CCCO[C@H]21)c1cnccn1`, the “Percent Effect” value was -42.37%. `CN1CC(=O)N(c2ccccc2)CC12CCN(C(=O)c1cccs1)C2.O=C(O)C(F)(F)F` (stereo not given) was tested, and the “Percent Effect” value was -3.603%. In the case of `O=C(O)C(F)(F)F.c1ccc(N2CCCC3(CCN(Cc4ccsc4)C3)C2)nc1` (stereo not given), the “Percent Effect” value is reported as -1.694%. With `N#Cc1cccc(CN2CC[C@@H]3[C@@H]2CC(=O)N3Cc2ccncc2)c1.O=C(O)C(F)(F)F.O=C(O)C(F)(F)F` the “Percent Effect” value was 1.363%. For `C=C(C)CSc1nnc(CCNC(=O)OC(C)(C)C)o1`, the “Percent Effect” value was 54.16%. `Cc1c(C2N3C[C@]4(C)CN2C[C@](C)(C3)C4=O)[nH]c(=O)[nH]c1=O` (stereo not given in full) was tested, and the “Percent Effect” value was 74.22%. `O=C(C1CCC1)N1C[C@@H]2CC[C@H](C1)N(S(=O)(=O)c1ccccc1)C2` was tested, and the “Percent Effect” value was -12.74%. With `Cc1nnc2n1CCN(Cc1csc(-c3ccsc3)n1)C2` the “Percent Effect” value was -0.9289%. With `Cc1cc(CN2C[C@H](OCC3CCOCC3)[C@H]3COC[C@H]32)oc1C.O=C(O)C(F)(F)F` the “Percent Effect” value was 5.146%. For `Cc1nnc(NCc2ccccc2Cl)c(C#N)c1C`, the “Percent Effect” value was 29.74%. For `Cn1cc(CN2CCCC23CCN(Cc2nccn2C)CC3)cn1.O=C(O)C(F)(F)F.O=C(O)C(F)(F)F`, the “Percent Effect” value was -17.58%. In the case of `Cc1ncsc1CN1CCOC(C)(C(=O)N(C)C)C1` (stereo not given), the “Percent Effect” value is reported as -16.31%. In the case of `Cc1ccccc1C1CCCN1Cc1nc2c(cnn2C)c(=O)[nH]1` (stereo not given), the “Percent Effect” value is reported as -11.52%. `Cc1noc(C(C)NC(=O)[C@@H](C)NC(=O)OC(C)(C)C)n1` (stereo not given in full) was tested, and the “Percent Effect” value was 4.198%. For `Cc1noc(C)c1CN1CCCC2(CCN(CC3CCCC3)C2)C1.O=C(O)C(F)(F)F` (stereo not given), the “Percent Effect” value was -3.039%. In the case of `Cc1cccc(CN2CCCC2c2cccc(CCC(=O)O)n2)c1` (stereo not given), the “Percent Effect” value is reported as -20.44%. For `CN(C)C(=O)CN1CCC2(CCCN(Cc3cccn3C)C2)C1=O.O=C(O)C(F)(F)F` (stereo not given), the “Percent Effect” value was 8.62%. In the case of `O=C(c1cc(-c2ccn(CC3CC3)n2)n2ccccc12)N1CCOCC1`, the “Percent Effect” value is reported as 104.4%. For `Cc1nc(NCc2cccc(F)c2)cc(C2CCNCC2)n1.Cl`, the “Percent Effect” value was -3.606%. `COCCN1CCN(CCS(=O)(=O)C(F)(F)F)CC1C` (stereo not given) was tested, and the “Percent Effect” value was 105.5%. With `CSc1nc(N)c2c(n1)N=C1COC(O)=C1C2c1cccc(Cl)c1` (stereo not given) the “Percent Effect” value was 2.564%. For `Cl.c1cnc2[nH]c(C3CCCNC3)c(CN3CCCOCC3)c2c1` (stereo not given), the “Percent Effect” value was -14.8%. With `CC(C)n1ccnc1CN1CCOC(CC2CCCCC2)C1` (stereo not given) the “Percent Effect” value was 50.37%. For `O=C(CCNC1(c2nccs2)CCCC1)N1CCOCC1`, the “Percent Effect” value was -14.8%. For `CC(NCc1ccc(OCc2nccn2C)cc1)c1cccnc1` (stereo not given), the “Percent Effect” value was -26.18%. With `Cl.c1ccc(CNc2cc(C3CCCNC3)ccn2)nc1` (stereo not given) the “Percent Effect” value was 18.31%. For `COCCN1CCCn2c(nc(CNC(=O)COC)cc2=O)C1.O=C(O)C(F)(F)F`, the “Percent Effect” value was 37.74%. `CCN(C(=O)c1nc2c(s1)CCCN2Cc1ccccc1)C(C)C` was tested, and the “Percent Effect” value was 52.41%. With `COc1ccc(C)cc1CN1CCN(Cc2nccn2C)CC1` the “Percent Effect” value was 1.633%. In the case of `Cc1nnc([C@]23COC[C@H]2CN(S(=O)(=O)c2cccnc2)C3)o1.O=C(O)C(F)(F)F`, the “Percent Effect” value is reported as 48.22%. In the case of `CC(C)c1nc(CNC2CCCN(c3cccnn3)C2)no1` (stereo not given), the “Percent Effect” value is reported as -11.29%. `CC(=O)Nc1nc(-c2ccccc2)c[nH]1` was tested, and the “Percent Effect” value was -15.03%. In the case of `CNC(=O)[C@@H]1[C@@H](OC(=O)Nc2ccccc2)C(=O)N(C)C12CCNCC2`, the “Percent Effect” value is reported as 60.88%. With `CC(C)N1CCN(C(=O)c2csc3nc(-c4ccc(Cl)cc4)cn23)CC1` the “Percent Effect” value was 2.331%. For `Cc1cnn(CC2CCCN2Cc2nccn2C)c1` (stereo not given), the “Percent Effect” value was 15.87%. In the case of `CCN(CC)S(=O)(=O)N1CC[C@H](c2ccccc2)[C@H]2NCCCC[C@H]21.Cl`, the “Percent Effect” value is reported as -6.669%. In the case of `CC(=O)N1CCN(C(=O)c2ccc(-c3cccc(C)c3)[nH]c2=O)CC1`, the “Percent Effect” value is reported as 14.72%. For `Cc1cccc(CN2C[C@@H]3CN(C(=O)c4cnccn4)C[C@@H]3C2=O)n1.O=C(O)C(F)(F)F`, the “Percent Effect” value was -21.43%. In the case of `COc1ccc(-c2cc3nn(CC(N)=O)c(=O)n3c(C)n2)cc1`, the “Percent Effect” value is reported as 28.25%. `Cc1nnc(N2CC[C@H]3C[C@H](C(=O)N4CCOCC4)O[C@H]3C2)s1.O=C(O)C(F)(F)F` was tested, and the “Percent Effect” value was 5.897%. With `CNc1oc(-c2ccc(OC)c(S(=O)(=O)N(C)C)c2)nc1C#N` the “Percent Effect” value was 4.952%. `CCc1ccc(CN2CCN(c3ccc(Cl)nn3)CC2)nc1` was tested, and the “Percent Effect” value was 15.06%. With `COc1ccc(CN(C)CC(O)COCc2ccccc2Cl)c(OC)c1.O=C(O)C(=O)O` (stereo not given) the “Percent Effect” value was 10.76%. In the case of `COc1ccc(NC(=O)N2CCCC2c2ccco2)c(OC)c1` (stereo not given), the “Percent Effect” value is reported as 74.57%. With `CCc1cn[nH]c1C1CCN(c2cc(C)c3cc(OC)ccc3n2)CC1` the “Percent Effect” value was 2.652%. `Fc1ccccc1CC1CCN(Cc2ccccn2)CC1` was tested, and the “Percent Effect” value was 54.97%. For `CN(C)[C@@H]1CN(C(=O)Cc2ccc(F)cc2)[C@@H]2CCCO[C@H]12.O=C(O)C(F)(F)F`, the “Percent Effect” value was -22.98%. For `Cc1ccc(C2(CN3CCN(Cc4cn(C)nc4C)CC3)CC2)cc1.Cl`, the “Percent Effect” value was 5.814%. With `Cc1cccc(CN2CCC(NS(C)(=O)=O)CC2)n1` the “Percent Effect” value was 10.63%. `O=C1NCCCc2[nH]c(Cc3cccc(Cl)c3)nc21` was tested, and the “Percent Effect” value was 2.952%. `CCCN1C[C@H]2CC[C@@H]1CN(Cc1ccc(-n3cccn3)cc1)C2` was tested, and the “Percent Effect” value was 105.3%. With `CN1CCC(c2n[nH]c3ncccc23)C1.O=CO` (stereo not given) the “Percent Effect” value was 50.56%. With `Cn1ccc(-c2cc(C(=O)N3CCC(O)CC3)c3ccccn23)n1` the “Percent Effect” value was 65.18%. For `COc1ccc(Cl)cc1C(C(=O)O)N(C)Cc1ccon1` (stereo not given), the “Percent Effect” value was -13.11%. In the case of `O=C(O)C(F)(F)F.c1csc(CN2CCc3nnc(COc4cncnc4)n3CC2)c1`, the “Percent Effect” value is reported as -24.48%. For `Cc1cc2nc(C(C)C)cc(NCCNc3ncccc3C)n2n1`, the “Percent Effect” value was -16.57%. `Cc1ccc2c(c1)C(NCc1ncnn1C)CC2` (stereo not given) was tested, and the “Percent Effect” value was -20.52%. With `O=c1[nH]c(-c2ccncc2)nc2c1CCN(S(=O)(=O)N1CCCC1)C2` the “Percent Effect” value was -2.171%. With `Cc1ccc(CNC(=O)NCc2nccn2C)c(OC(C)(C)C)c1` the “Percent Effect” value was 2.123%.
